Unmarked numbers belong to inactive results. The source made the active and inactive calls. No stated cut-off is given here; in the data, active means remaining activity below about 50%; inactive means the rest.
target: Phospholipase D1 (Homo sapiens) (UniProt Q13393); assay: PLD1 inhibitors in cells, Calu-1 cells, single concentration (AID 602144); conditions: cellular PLD1 activity, active compounds read low;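 further: tested at 200 nM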
Sequence (Q13393 whole entry, looked up): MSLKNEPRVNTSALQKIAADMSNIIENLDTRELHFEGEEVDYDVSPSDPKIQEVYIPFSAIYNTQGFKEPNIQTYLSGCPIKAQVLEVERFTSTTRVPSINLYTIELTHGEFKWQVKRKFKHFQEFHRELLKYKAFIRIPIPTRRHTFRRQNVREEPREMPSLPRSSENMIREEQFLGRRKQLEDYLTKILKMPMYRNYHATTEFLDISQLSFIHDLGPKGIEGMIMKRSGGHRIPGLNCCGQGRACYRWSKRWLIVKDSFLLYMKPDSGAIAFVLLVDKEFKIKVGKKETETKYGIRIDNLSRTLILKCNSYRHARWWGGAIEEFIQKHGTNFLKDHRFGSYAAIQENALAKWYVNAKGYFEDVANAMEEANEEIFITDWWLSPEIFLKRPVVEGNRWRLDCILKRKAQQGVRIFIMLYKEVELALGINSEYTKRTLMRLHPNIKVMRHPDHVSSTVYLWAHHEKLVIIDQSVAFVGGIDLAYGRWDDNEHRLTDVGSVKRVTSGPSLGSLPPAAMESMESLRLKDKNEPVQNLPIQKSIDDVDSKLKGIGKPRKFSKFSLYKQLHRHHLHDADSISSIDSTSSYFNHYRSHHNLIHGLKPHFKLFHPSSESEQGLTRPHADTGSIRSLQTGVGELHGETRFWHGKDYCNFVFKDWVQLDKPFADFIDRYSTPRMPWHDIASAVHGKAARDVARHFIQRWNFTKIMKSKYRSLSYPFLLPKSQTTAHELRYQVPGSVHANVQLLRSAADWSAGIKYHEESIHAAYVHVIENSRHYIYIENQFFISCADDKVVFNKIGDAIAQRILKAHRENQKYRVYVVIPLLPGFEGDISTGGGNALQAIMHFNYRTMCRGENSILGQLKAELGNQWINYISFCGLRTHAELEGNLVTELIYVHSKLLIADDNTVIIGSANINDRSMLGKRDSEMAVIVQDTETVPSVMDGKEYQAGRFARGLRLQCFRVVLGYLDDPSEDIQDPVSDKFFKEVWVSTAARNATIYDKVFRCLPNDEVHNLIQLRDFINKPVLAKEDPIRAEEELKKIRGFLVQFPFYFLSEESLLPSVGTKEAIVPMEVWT
Sequence (Q13393 whole entry, looked up): as above

| SMILES | remaining activity |
| --- | --- |
| O=C(NCCN1CCC(n2c(=O)[nH]c3ccccc32)CC1)N1c2ccccc2Sc2ccccc21 | 89.7% |
| O=C(NCCN1CCC(n2c(=O)[nH]c3ccccc32)CC1)c1cc([N+](=O)[O-])cc([N+](=O)[O-])c1 | 50% (active) |
| O=c1[nH]c2ccccc2n1C1CCN(CCNS(=O)(=O)c2cc(Cl)ccc2Cl)CC1 | 104% |
| O=C1c2ccccc2C(=O)N1CCN1CCC(n2c(=O)[nH]c3ccccc32)CC1 | 112% |
| C[C@@H](CN1CCC(n2c(=O)[nH]c3ccc(F)cc32)CC1)NC(=O)c1ccc(F)cc1 | 16% (active) |
| COc1ccccc1NC(=S)NCCN1CCC(n2c(=O)[nH]c3ccccc32)CC1 | 152% |
| O=C(NCCN1CCC(n2c(=O)[nH]c3ccccc32)CC1)c1cccc(Cl)n1 | 37.8% (active) |
| C[C@@H](CN1CCC2(CC1)CCN(C)C2=O)NC(=O)c1ccc2ccccc2c1 | 122% |
| O=C(NCCN1CCC(n2c(=O)[nH]c3ccccc32)CC1)c1cccc(F)n1 | 34% (active) |
| CN(C)c1cccc2c(S(=O)(=O)NCCN3CCC(n4c(=O)[nH]c5ccccc54)CC3)cccc12 | 127% |
| O=C(NCCN1CCC(n2c(=O)[nH]c3ccc(F)cc32)CC1)c1cccc2c1C(=O)c1ccccc1-2 | 0% (active) |
| C[C@@H](CN1CCC2(C=Cc3ccccc32)CC1)NC(=O)c1cnc2ccccc2c1 | 137% |
| CN(CCN1CCC(n2c(=O)[nH]c3ccccc32)CC1)C(=O)c1ccc2ccccc2c1 | 75.5% |
